This note sets out measurements from PubChem BioAssay (EPA / NIEHS).

The nature of assay [1]: ATG_E_Box_CIS: Attagene CIS-FACTORIAL HepG2 Assay for human Enhancer Box (E-box) (AID 2282936). Particulars: HepG2 E-box cis-reporter transcription, actives raise or lower the signal. A digest of the protocol: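 E-box-driven reporter transcripts measured in transiently transfected HepG2 after 24 h exposure: RNA reverse-transcribed, PCR-amplified, fluorescently labelled, digested and resolved by capillary electrophoresis. Gain or loss relative to DMSO.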

A short description of assay [2]: ATG_M_61_CIS: Attagene CIS-FACTORIAL HepG2 Assay for M61 Transcription Factor (Internal Marker) (AID 2282937). Particulars: HepG2 Attagene CIS-FACTORIAL M61 internal marker reporter; actives raise or lower the signal. A digest of the protocol:
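Human liver HepG2, transient MRTU transfection (cis promoter elements), 24 h compound. Total RNA → oligo(dT) RT → PCR → FAM label → HpaI → CE. Internal background marker; bidirectional fitting, DMSO = baseline.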

Assay [3] is described as follows: ATG_EGR_CIS: Attagene CIS-FACTORIAL HepG2 Assay for human Early Growth Response 1 (EGR1) (AID 2282938). Conditions: HepG2 Attagene CIS-FACTORIAL EGR reporter mRNA; actives raise or lower the signal. The method in brief: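 Transient transfection of human HepG2 with multiple cis-regulated reporter units, chemical exposure 24 h, total RNA isolated. Reverse transcription, PCR, fluorescent labelling and capillary electrophoresis quantify reporter transcripts; activity fitted bidirectionally against DMSO.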

Assay [4] in a line: ATG_M_19_CIS: Attagene CIS-FACTORIAL HepG2 Assay for M19 Transcription Factor (Internal Marker) (AID 2282939). Conditions: HepG2 Attagene CIS-FACTORIAL M19 internal marker reporter; actives raise or lower the signal. A digest of the protocol:
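HepG2 cells transiently transfected with cis-regulated multiplexed reporter units, dosed 24 h. Reporter mRNA quantified by RT-PCR and capillary electrophoresis; internal background marker fitted bidirectionally versus DMSO.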

Assay [5] can be described thus: ATG_ERE_CIS: Attagene CIS-FACTORIAL HepG2 Assay for Estrogen Response Element (ERE) (AID 2282940). Particulars: HepG2 ERE cis-reporter, Attagene RNA transcript; actives raise or lower the signal. The method in brief:
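HepG2 cells transiently transfected with multiplexed cis-element reporter units, measuring endogenous transcription factor activity; ERE reporter mRNA quantified after 24 h exposure by RT-PCR, fluorescent labelling, HpaI digestion and capillary electrophoresis. Bidirectional change versus DMSO.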

Assay [6] in a line: ATG_Ets_CIS: Attagene CIS-FACTORIAL HepG2 Assay for human Erythroblast Transformation Specific (ETS) (AID 2282941). Conditions: HepG2 ETS cis-reporter transcription, actives raise or lower the signal. The method in brief:
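Multiplexed reporter transcript profiling: HepG2, 24 h treatment, total RNA to cDNA, PCR, 6-FAM labelling, HpaI cut, capillary electrophoresis. Gain- or loss-of-signal fitted against DMSO.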

Assay [7] concerns the target Hepatocyte nuclear factor 3-beta (Homo sapiens) (UniProt Q9Y261). Put plainly: ATG_FoxA2_CIS: Attagene CIS-FACTORIAL HepG2 Assay for human Forkhead box A2 (FOXA2) (AID 2282942). Conditions: HepG2 cis-reporter transcription factor activity, 24 h; actives raise or lower the signal. The method in brief: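 Transient MRTU transfection of HepG2 liver cells; 24 h treatment; total RNA → oligo(dT) RT → PCR → FAM primer extension → HpaI cut → CE. Bidirectional fit vs DMSO.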

The nature of assay [8]: ATG_FoxO_CIS: Attagene CIS-FACTORIAL HepG2 Assay for human Forkhead box O (FoxO) (AID 2282943). Conditions: HepG2 Attagene cis-reporter, FoxO element, mRNA; actives raise or lower the signal. The method in brief: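 Human hepatoma HepG2 cells carry transiently introduced reporter transcription units controlled by cis promoter elements. Chemical treatment lasted 24 h, and mRNA signal was compared with DMSO.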

The nature of assay [9]: ATG_GATA_CIS: Attagene CIS-FACTORIAL HepG2 Assay for human GATA Binding Protein (AID 2282944). Particulars: HepG2 GATA cis-element reporter, Attagene multiplex mRNA; actives raise or lower the signal. The method in brief: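 HepG2 cells transiently transfected with multiplexed cis-element reporter units measure endogenous GATA activity; after 24 h compound exposure, reporter mRNA quantified by RT-PCR and capillary electrophoresis. Changes fitted in both directions vs DMSO.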

A short description of assay [10]: ATG_GLI_CIS: Attagene CIS-FACTORIAL HepG2 Assay for human Zinc Finger Protein GLI1 (AID 2282945). Conditions: HepG2, Attagene cis-factorial reporter mRNA, GLI element; actives raise or lower the signal. A digest of the protocol: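 Bidirectional curve fits relative to DMSO, using reporter mRNA levels from RT-PCR plus capillary electrophoresis. Cells were HepG2 transiently carrying cis-regulated reporter constructs, harvested 24 h after dosing.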

In assay [11] the target is Bile acid receptor (Homo sapiens) (UniProt Q96RI1). The assay can be described thus: ATG_IR1_CIS: Attagene CIS-FACTORIAL HepG2 Assay for human Nuclear Receptor Subfamily 1 Group H Member 4 (NR1H4), IR1 submotif (AID 2282946). Particulars: IR1 reporter transcription, actives raise or lower the signal. A digest of the protocol: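 HepG2 cells transiently transfected with multiplexed cis-element reporter units read endogenous transcription factor activity. After 24 h compound exposure, reporter mRNA was quantified by RT-PCR, fluorescent labelling, HpaI digestion and capillary electrophoresis; bidirectional fitting versus DMSO baseline.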

Assay [12] is described as follows: ATG_ISRE_CIS: Attagene CIS-FACTORIAL HepG2 Assay for human Interferon Regulatory Factor 1 (IRF1) binding to an Interferon-Stimulated Response Element (ISRE) (AID 2282948). Particulars: HepG2 ISRE cis-reporter (Attagene), mRNA transcription readout; actives raise or lower the signal. A digest of the protocol:
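Signal reflects induction or loss of ISRE-linked reporter mRNA in transiently transfected HepG2 cells after a 24 h treatment, detected by fluorescent RT-PCR fragments on capillary electrophoresis and normalised to DMSO.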

Assay [13] in a line: ATG_M_32_CIS: Attagene CIS-FACTORIAL HepG2 Assay for M32 Transcription Factor (Internal Marker) (AID 2282949).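 Further: background control marker of the multiplexed CIS panel rather than a real target.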 Conditions: HepG2 Attagene cis-factorial M32 reporter, mRNA; actives raise or lower the signal. The method in brief: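 HepG2 human liver cells transiently transfected with cis-promoter-driven multiple reporter transcription units, dosed 24 h. Reporter mRNA quantified by RT-PCR, FAM-labelled primer extension, HpaI digest and capillary electrophoresis; bidirectional fit versus DMSO baseline.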

Assay [14] is described as follows: ATG_M_06_CIS: Attagene CIS-FACTORIAL HepG2 Assay for M06 Transcription Factor (Internal Marker) (AID 2282950). Conditions: HepG2 Attagene CIS-FACTORIAL M06 internal marker reporter; actives raise or lower the signal. The method in brief:
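Internal background marker within multiplexed cis-reporter HepG2 system. Cells transiently transfected, dosed 24 h; reporter mRNA measured by RT-PCR, HpaI digestion and capillary electrophoresis. Bidirectional fit relative to DMSO.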

Assay [15] concerns the target Hypoxia-inducible factor 1-alpha (Homo sapiens) (UniProt Q16665). Put plainly: ATG_HIF1a_CIS: Attagene CIS-FACTORIAL HepG2 Assay for human Hypoxia Inducible Factor 1 (HIF1A) (AID 2282951). Conditions: HepG2 Attagene cis-factorial HIF1a reporter transcription; actives raise or lower the signal. A digest of the protocol:
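Transient MRTU transfection of human HepG2 liver cells, 24 h compound treatment, then total RNA isolation, oligo(dT) reverse transcription, PCR amplification, fluorescent labelling and capillary electrophoresis of reporter fragments. Gain or loss relative to DMSO.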

Assay [16] concerns the target Hepatocyte nuclear factor 6 (Homo sapiens) (UniProt Q9UBC0). Put plainly: ATG_HNF6_CIS: Attagene CIS-FACTORIAL HepG2 Assay for human Hepatocyte Nuclear Factor 6 (HNF6) (AID 2282952). Conditions: HepG2 Attagene cis-factorial HNF6 reporter transcription; actives raise or lower the signal. A digest of the protocol:
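Endogenous factor activity read in transiently transfected HepG2 via promoter-regulated reporter transcripts. RNA harvested 24 h post-dosing, reverse-transcribed, PCR-amplified, FAM-labelled, HpaI-digested and resolved by capillary electrophoresis; fitted in both directions against DMSO.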

Assay [17] deals with Heat shock factor protein 1 (Homo sapiens) (UniProt Q00613). Put plainly: ATG_HSE_CIS: Attagene CIS-FACTORIAL HepG2 Assay for human Heat Shock Transcription Factor 1 (HSE) (AID 2282953). Particulars: HepG2 HSE cis-reporter, Attagene RNA transcription; actives raise or lower the signal. A digest of the protocol:
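HepG2 cells transfected with cis-promoter reporter units sensing endogenous transcription factor activity; reporter mRNA quantified 24 h post-dose by RT-PCR and capillary electrophoresis of 6-FAM-labelled products. Bidirectional fitting against DMSO.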

The nature of assay [18]: ATG_MRE_CIS: Attagene CIS-FACTORIAL HepG2 Assay for human Metal Responsive Element (MRE) (AID 2282954). Particulars: HepG2 MRE cis-reporter transcription, Attagene multiplex; actives raise or lower the signal. The method in brief: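 Endogenous MRE-dependent transcription read as reporter mRNA in transiently transfected human HepG2 cells at 24 h. RNA reverse-transcribed, PCR-amplified, labelled and resolved by capillary electrophoresis; gain or loss relative to DMSO.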

Assay [19] is described as follows: ATG_GRE_CIS: Attagene CIS-FACTORIAL HepG2 Assay for human Glucocorticoid Response Elements (GRE) (AID 2282947). Conditions: HepG2 GRE cis-reporter, Attagene multiplex mRNA; actives raise or lower the signal. A digest of the protocol: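 Reporter transcripts read by RT-PCR with capillary electrophoresis fluorescence after a 24 h chemical exposure of HepG2 cells transiently transfected with multiple cis-element reporter units. Gain or loss fitted against DMSO.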

The nature of assay [20]: ATG_PBREM_CIS: Attagene CIS-FACTORIAL HepG2 Assay for human Phenobarbital-responsive Enhancer Module (PBREM) (AID 2282955). Conditions: HepG2 PBREM cis-reporter, Attagene multiplexed transcription; actives raise or lower the signal. The method in brief:
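Endogenous transcription factors in human liver HepG2 cells drive a PBREM cis-element reporter, whose transcript level after 24 h treatment is quantified by RT-PCR with capillary electrophoresis; activity fitted in both directions against DMSO.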

Molecules are shown by their SMILES. Active and inactive are the calls of the source. How the source made its calls: active means hit-call score of the fitted dose curve at least 0.9, where 1 is the maximum; inactive means score below 0.9.

Hepatocyte nuclear factor 3-beta (Homo sapiens), sequence (Q9Y261 whole entry, looked up): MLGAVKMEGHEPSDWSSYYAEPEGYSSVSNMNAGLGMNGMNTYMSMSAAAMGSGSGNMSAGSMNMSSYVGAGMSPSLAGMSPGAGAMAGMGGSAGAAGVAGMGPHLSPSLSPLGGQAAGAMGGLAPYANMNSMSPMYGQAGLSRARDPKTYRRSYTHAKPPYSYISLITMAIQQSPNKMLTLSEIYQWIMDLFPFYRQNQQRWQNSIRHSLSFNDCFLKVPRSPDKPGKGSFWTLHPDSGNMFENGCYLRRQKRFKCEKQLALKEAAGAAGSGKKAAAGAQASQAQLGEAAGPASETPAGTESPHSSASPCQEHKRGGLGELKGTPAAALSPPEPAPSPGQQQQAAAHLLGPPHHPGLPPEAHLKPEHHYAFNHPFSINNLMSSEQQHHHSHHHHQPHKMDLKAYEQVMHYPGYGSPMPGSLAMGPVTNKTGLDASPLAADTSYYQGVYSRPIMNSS
Hypoxia-inducible factor 1-alpha (Homo sapiens), sequence (Q16665 whole entry, looked up, the tested form may be a part): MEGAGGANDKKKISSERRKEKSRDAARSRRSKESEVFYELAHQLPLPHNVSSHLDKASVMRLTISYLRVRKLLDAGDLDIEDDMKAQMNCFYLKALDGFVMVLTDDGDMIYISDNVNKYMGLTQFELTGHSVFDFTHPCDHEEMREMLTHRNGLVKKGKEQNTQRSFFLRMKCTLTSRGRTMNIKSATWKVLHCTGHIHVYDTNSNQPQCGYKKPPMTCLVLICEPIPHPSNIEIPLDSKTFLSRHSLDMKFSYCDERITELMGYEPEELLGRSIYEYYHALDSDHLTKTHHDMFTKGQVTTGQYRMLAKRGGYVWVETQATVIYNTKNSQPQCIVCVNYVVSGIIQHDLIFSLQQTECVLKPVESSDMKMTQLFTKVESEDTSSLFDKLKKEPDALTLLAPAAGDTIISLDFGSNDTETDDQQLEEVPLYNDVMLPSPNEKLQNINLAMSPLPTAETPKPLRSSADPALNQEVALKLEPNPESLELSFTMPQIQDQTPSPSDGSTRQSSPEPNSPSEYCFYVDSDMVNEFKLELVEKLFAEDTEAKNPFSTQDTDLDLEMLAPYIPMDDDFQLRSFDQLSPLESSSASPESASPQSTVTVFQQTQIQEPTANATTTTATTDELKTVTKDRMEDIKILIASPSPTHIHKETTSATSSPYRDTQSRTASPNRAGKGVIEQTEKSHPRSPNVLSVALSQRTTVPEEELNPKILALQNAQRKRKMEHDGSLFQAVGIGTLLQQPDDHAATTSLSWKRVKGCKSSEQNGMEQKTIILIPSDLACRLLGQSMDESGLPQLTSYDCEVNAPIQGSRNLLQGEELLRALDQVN
Hepatocyte nuclear factor 6 (Homo sapiens), sequence (Q9UBC0 whole entry, looked up): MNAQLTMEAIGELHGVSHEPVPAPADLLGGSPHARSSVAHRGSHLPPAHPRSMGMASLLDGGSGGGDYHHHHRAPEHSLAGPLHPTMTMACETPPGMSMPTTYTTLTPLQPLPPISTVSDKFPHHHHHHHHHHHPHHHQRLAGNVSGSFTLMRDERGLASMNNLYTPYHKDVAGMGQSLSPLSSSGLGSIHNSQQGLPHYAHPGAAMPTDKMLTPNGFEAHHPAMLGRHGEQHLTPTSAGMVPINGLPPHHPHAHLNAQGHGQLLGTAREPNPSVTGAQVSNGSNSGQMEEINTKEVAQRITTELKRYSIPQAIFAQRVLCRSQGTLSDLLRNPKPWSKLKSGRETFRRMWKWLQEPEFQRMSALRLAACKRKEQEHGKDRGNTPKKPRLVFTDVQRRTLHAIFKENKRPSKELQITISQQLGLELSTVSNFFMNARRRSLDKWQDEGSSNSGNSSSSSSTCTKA
Bile acid receptor (Homo sapiens), sequence (Q96RI1 whole entry, looked up): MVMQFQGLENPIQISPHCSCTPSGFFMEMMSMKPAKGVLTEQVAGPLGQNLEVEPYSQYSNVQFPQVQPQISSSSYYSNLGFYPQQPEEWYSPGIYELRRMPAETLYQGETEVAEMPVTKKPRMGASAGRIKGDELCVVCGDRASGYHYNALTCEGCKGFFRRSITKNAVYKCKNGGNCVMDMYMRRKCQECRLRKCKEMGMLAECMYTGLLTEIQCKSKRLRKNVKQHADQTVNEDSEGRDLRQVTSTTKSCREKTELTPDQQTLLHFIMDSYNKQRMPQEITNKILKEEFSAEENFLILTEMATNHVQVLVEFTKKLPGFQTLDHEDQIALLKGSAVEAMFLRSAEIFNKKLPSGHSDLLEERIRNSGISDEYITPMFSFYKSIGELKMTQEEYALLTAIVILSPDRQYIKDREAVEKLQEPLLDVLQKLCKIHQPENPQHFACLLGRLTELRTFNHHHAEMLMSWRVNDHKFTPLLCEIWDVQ
Heat shock factor protein 1 (Homo sapiens), sequence (Q00613 whole entry, looked up): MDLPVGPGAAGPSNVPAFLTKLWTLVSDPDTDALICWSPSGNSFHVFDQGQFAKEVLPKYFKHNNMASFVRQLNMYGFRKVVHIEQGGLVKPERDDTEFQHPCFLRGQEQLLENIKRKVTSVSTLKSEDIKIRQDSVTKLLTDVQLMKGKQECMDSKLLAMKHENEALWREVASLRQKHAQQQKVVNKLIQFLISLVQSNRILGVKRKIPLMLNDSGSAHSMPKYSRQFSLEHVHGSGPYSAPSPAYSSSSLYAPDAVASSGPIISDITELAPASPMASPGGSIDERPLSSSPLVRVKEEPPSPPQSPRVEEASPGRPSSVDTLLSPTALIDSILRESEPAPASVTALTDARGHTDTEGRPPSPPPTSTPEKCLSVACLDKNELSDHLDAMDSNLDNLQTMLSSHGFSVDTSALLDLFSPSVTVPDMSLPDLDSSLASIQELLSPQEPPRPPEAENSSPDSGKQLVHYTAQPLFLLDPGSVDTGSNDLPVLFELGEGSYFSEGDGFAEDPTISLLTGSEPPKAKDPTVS

As to `CC(=O)/C=C/C1=C(C)CCCC1(C)C`, the result in [1], in assay [2], in [3], in assay [4], in assay [5] and in assay [6] was inactive. The call in [7], in assay [8], in assay [9], in [10], in assay [11] and in assay [12] was inactive. In addition, the compound was called inactive in [13], in [14], in assay [15], in assay [16], in assay [17] and in assay [18].
On to `CCCCCCCCCCCCCC(=O)O`, for which the outcome in assay [1], in assay [2], in assay [3], in assay [4], in assay [5] and in [6] was inactive. Moreover, the compound was called inactive in assay [7], in assay [8], in assay [9], in [10], in [11] and in [19]. The call in assay [12], in assay [14], in assay [15], in assay [16], in assay [18] and in assay [20] was inactive.
Regarding `Nc1ccc(F)c([N+](=O)[O-])c1`, the result in [1], in [2], in [3], in assay [4], in assay [5] and in assay [6] was inactive. Moreover, the outcome in assay [7], in assay [8], in assay [9], in assay [10], in assay [11] and in assay [19] was inactive. Also, the result in assay [12], in assay [13], in assay [14], in assay [15], in [16] and in assay [17] was inactive. Also, the result in assay [18] and in assay [20] was inactive.
As for `CC1=CCC2C(C1)C2(C)C` (stereo not given), the outcome in assay [1], in [2], in assay [3], in assay [4], in assay [6] and in [7] was inactive. The call in assay [8], in assay [9], in assay [10], in assay [11], in [19] and in [12] was inactive. Further, the compound was classed as inactive in assay [13], in assay [14], in [15], in assay [16], in [17] and in assay [18]. Moreover, the AC50 in assay [5] is 82 µM (active).
Turning to `Nc1cc(N)cc(C(=O)O)c1`, the result in [1], in [2], in assay [3], in [4], in [5] and in assay [6] was inactive. The compound was called inactive in assay [7], in assay [8], in [9], in assay [10], in [11] and in [19]. Also, the compound was called inactive in assay [12], in assay [13], in [15], in assay [16], in assay [17] and in assay [18].
`Nc1cccc(S(=O)(=O)c2cccc(N)c2)c1`: the outcome in assay [1], in assay [2], in assay [3], in assay [4], in assay [5] and in assay [6] was inactive. Besides, the outcome in assay [7], in [8], in assay [9], in [10], in assay [19] and in [12] was inactive. The compound was classed as inactive in assay [13], in assay [14], in [15], in assay [16], in assay [17] and in assay [18].
Consider `CCC(C(=O)NC(N)=O)c1ccccc1` (stereo not given), for which the outcome in [1], in assay [2], in assay [3], in assay [4], in assay [5] and in assay [6] was inactive. For the same compound, the call in assay [7], in assay [8], in [9], in assay [10], in assay [11] and in assay [19] was inactive. Moreover, the compound was called inactive in assay [12], in assay [13], in assay [16], in assay [17] and in assay [18].
On to `CCN(CC)c1ccc2c(-c3ccccc3C(=O)O)c3ccc(=[N+](CC)CC)cc-3oc2c1`, for which the result in [1], in assay [2], in assay [4], in [5], in assay [6] and in [7] was inactive. Also, the compound was classed as inactive in assay [8], in assay [9], in [10], in assay [13], in assay [16] and in [20]. Further, the AC50 in [3] is 135 µM (active); in assay [11], 70.4 µM (active); in assay [12], 59.9 µM (active); in assay [17] it was 178 µM (active); in assay [18], 156 µM (active).
